Results as given in ChEMBL document CHEMBL4513216, “Probing the Open Global Health Chemical Diversity Library for Multistage-Active Starting Points for Next-Generation Antimalarials” (ACS Infect Dis, 2020).
Screen size: about 69,000 compounds; about 8,600 (12%) showed an effect of 50% or more. Only a selection was taken, and strong results are over-represented in it overall.

Tested on: Plasmodium berghei
Assay: Screen against P. berghei liver stage (PbLuc), transformed with Luciferase, at 10uM
Format: functional, HepG2
Settings: tested at 10 uM

SMILES	INHIBITION [%]
CN1C(=O)C2(CCCN(C(=O)c3cccnc3O)C2)c2ccccc21 (centres undefined)	7.25
CC(=O)N(C)Cc1ccccc1NCc1c(C)cccc1C	50.2
COc1ccc(S(=O)(=O)C(F)(F)F)cc1NC(=O)CSCC#N	48.3
C[C@]1(O)CN(CC(=O)N2CCCC2)CC[C@@H]1Oc1cccc(F)c1	41.2
Cc1ccsc1CNC1CCCN(Cc2noc(C3CC3)n2)C1 (centres undefined)	31.8
Cc1nnc(Cn2cc(I)cc(C)c2=O)o1	22.5
CCc1nn(-c2cc(Oc3cccc(C)c3)nc(C)n2)c(N)c1C#N	-7.81
CN(C)C(C(=O)N1Cc2ccccc2C1)c1ccccc1F (centres undefined)	50.8
O=C1CCSCC(C(=O)N2CCCCC2)N1 (centres undefined)	-18.3
Cc1ccc(N2CC[C@H]3[C@@H]2CCC(=O)N3CCN2CCOCC2)nn1	18.7
CC(Nc1ncnc2c1CCNC2)c1ccc2c(c1)CCCC2 (centres undefined)	88.6
COCC(=O)N1C[C@@H](O)[C@H](N2CCN(c3ccccc3)CC2)C1	12.39
COC(=O)c1cc(C(=O)N2CCC(C)CC2)n(-c2ccccc2)n1	22.265
Cc1nn(C)c(N2CCOCC2)c1CNCc1ccc(CO)c(F)c1	-35.7
CC(C)NC(=O)C1CN(C(=O)Nc2ccc(F)cc2)CC12CCOCC2 (centres undefined)	14.8
O=C(Cc1ccccn1)N1CCC2(CC1)CN(c1ccccn1)CCO2	21.7
Cn1cc(CN2CCC3(CC2)NC(=O)CC3c2ccncc2)cn1 (centres undefined)	14.6
CN1CCOC(CNC(=O)C2(c3cccc(Cl)c3)CC2)C1 (centres undefined)	0.348
O=S1(=O)c2ccccc2OCC2(CCN(CCO)CC2)CN1CC1CC1	-8.94
CCCc1nc(C)cc(N2CCC3(CCC(=O)N(CC(N)=O)C3)CC2)n1	-42.1

SMILES	INHIBITION [%]
O=C(C[S+]([O-])Cc1cccc(F)c1)NC1CCCC1 (centres undefined)	54.4
CC(C)c1nnc(CCC(=O)N2CCOC(c3cnccn3)C2)o1 (centres undefined)	11.8
Cc1ocnc1C(=O)N(C)[C@@H]1CC[C@@H](Oc2ccccc2)[C@@H]1O	16.2
CCN(CCn1cccn1)C(=O)CN1C(=O)OC[C@@H]1c1ccccc1	9.63
Cc1ccc2c(c1)CN(C(=O)c1ccccc1F)C(CN(C)C)CO2 (centres undefined)	23.9
CC(C)(C)CN(CCC#N)C(=O)Nc1cccc(N2CCNC2=O)c1	-45.2
COCCC(=O)NCC(O)c1c(F)cccc1F (centres undefined)	-2.92
Cc1ccc(C(=O)N2CCO[C@H]3[C@H](OCCN(C)C)CC[C@@H]32)o1	-26.1
O=C([C@H]1CCCO1)N1CCCC2(COCCN(c3ccccc3)C2)C1 (some centres undefined)	66.3
CCN(Cc1cccc(F)c1)Cn1nc(C)c2c(C)onc2c1=O	11.4
O=C1CC(c2cccs2)Cc2nc(O)c(C(=O)N3CCCC3)cc21 (centres undefined)	-60.7
CN(C)c1ccc(C(=O)Nc2ccn(CC(N)=O)n2)cn1	-15
O=C(c1ccsc1)N1CCC2(CCN(Cc3ccccn3)C2=O)C1 (centres undefined)	-5.08
Cc1nn(C)cc1NC(=O)CN1CCC(Oc2cnccn2)CC1	-2.09
Cc1csc(C(Cc2ccsc2)NC(=O)CN(C)Cc2ccccn2)n1 (centres undefined)	28.3
CCCC(=O)N1CCCC(C(=O)c2cnn(-c3ccc(F)cc3)c2N)C1 (centres undefined)	17.35
CS(=O)(=O)N1CCC(CNc2c(Cl)cccc2C#N)CC1	19.7
COc1ncccc1CN1Cc2nccn2CC(Cn2cccn2)C1 (centres undefined)	24.9
Cc1nc(N2CCOCC2)nc2c1COCC21CCN(CC2CC2)C1 (centres undefined)	36.9
COc1ccc(NC(=O)C2CC2)cc1OCc1cccnc1	34.1

SMILES	INHIBITION [%]
CN(Cc1noc(C2CC2)n1)C1CCN(CCc2cnn(C)c2)C1 (centres undefined)	11.2
CN(C)c1cc(CNC(=O)c2cccnc2O)ccn1	9.64
Cc1csc(CN(C)C(=O)c2cccc(CCC(C)(C)O)c2)n1	34.9
COC(=O)CN(C(=O)c1cc(C(C)C)no1)c1cccc(F)c1	7.38
O=C(CNc1cc(-n2cnnn2)ccc1F)NCc1ccccc1	53.4
CSCCC(=O)N1CC[C@@H](N2CCN(c3ccccc3F)CC2)[C@H](O)C1	48.9
CN(C)C(=O)CCCS(=O)(=O)Cc1cc(Cl)c2c(c1)OCO2	30.6
CC(C)c1cc(N2CCC(NS(C)(=O)=O)CC2)n2nccc2n1	61.2
COCCOc1ncccc1C(=O)N1CCCC1Cn1cc(C)cn1 (centres undefined)	15.5
Cc1cccc(C(C(=O)NCc2nc(-c3ncccn3)no2)N(C)C)c1 (centres undefined)	56.3
CCN1CCC(CC(=O)NCCc2nc(C)c(Cl)s2)CC1	13
Cc1cccc(CNC(=O)CCc2c(C)nc3cc(O)nn3c2C)n1	33.3
NCC(=O)N1CCCC(O)(CN2CCN(c3ccccc3)CC2)CC1 (centres undefined)	2.55
COc1ncccc1CN1CCC2(CC1)CN(c1ccccn1)CCO2	41.8
CCN(Cc1ccncc1)c1cc(C2CCCNC2)nc(C)n1 (centres undefined)	53.7
CCNc1ncc(C(=O)Nc2nnc(N3CCCCC3)[nH]2)s1	51.1
CC(C)c1cc(C(=O)N2CCC3(CCc4ccccc4C(=O)N3)C2)no1 (centres undefined)	2.415
O=C(CCc1cc2n(n1)CCCNC2)N1CCN(C2CCCC2)C(=O)C1	-34.8
Cc1ccoc1C(=O)N1C[C@@H]2[C@@H](C1)OCC(=O)N2Cc1cccnc1	0
